EPAC1 antag – blocks human EPAC1 exchange factor; EPAC1 GEF assay, Rap1b-BODIPY-GDP exchange fluorescence; Potency, µM (highest dose often 115 µM), for the others: at the highest dose activity change, negative = inhibition, most hits filed as inhibitors; 360,000 tested, 0.14% active; AID 720709;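 note: plate controls were vehicle for no effect and positive control for full effect; nearly all actives have a fitted effect of over 50% in size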
EPAC2 antagonist – EPAC2 (human) antagonism; Q8WZA2; EPAC2 GEF exchange of Rap1B-BODIPY-GDP, fluorescence; Potency, µM (titrated, usually from 114 µM), inactives show top-dose activity, negative = inhibition, most hits filed as inhibitors; 360,000 tested, 0.18% active; AID 720708; note: % is set by controls: 0 for no effect and ±100 for the full control effect; nearly all actives have a fitted effect of over 45% in size
USP1 inh – blocks the human USP1/UAF1 deubiquitinase complex; recombinant USP1/UAF1, Ub-Rhodamine cleavage fluorescence; 390,000 tested, 0.23% active; O94782; Potency, µM (doses to about 57.1 µM), inactives show at the highest dose activity change, negative = inhibition, most hits filed as inhibitors; note: % is set by controls: 0 for no effect and ±100 for the full control effect; nearly all actives have a fitted effect of over 60% in size
Target sequence (O94782 whole entry, looked up): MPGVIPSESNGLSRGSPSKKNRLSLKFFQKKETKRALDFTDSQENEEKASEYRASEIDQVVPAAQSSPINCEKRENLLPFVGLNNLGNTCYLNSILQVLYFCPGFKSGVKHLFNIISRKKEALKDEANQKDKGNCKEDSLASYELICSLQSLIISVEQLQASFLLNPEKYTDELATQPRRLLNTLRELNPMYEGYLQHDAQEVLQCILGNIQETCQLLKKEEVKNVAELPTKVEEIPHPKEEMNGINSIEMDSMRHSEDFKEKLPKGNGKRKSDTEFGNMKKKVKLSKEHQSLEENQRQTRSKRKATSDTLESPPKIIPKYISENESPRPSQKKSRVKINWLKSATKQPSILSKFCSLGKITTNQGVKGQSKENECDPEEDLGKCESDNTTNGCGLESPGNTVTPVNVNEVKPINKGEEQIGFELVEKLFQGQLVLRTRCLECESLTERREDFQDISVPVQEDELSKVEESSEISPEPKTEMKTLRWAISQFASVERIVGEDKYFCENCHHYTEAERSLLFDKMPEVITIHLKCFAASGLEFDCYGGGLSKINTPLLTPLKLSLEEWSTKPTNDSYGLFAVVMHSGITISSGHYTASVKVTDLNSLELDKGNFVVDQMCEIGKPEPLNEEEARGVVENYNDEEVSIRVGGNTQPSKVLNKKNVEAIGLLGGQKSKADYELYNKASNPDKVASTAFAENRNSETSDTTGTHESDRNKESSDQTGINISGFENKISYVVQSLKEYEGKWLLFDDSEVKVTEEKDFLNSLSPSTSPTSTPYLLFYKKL
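In this screen, compounds sit with the deubiquitinase complex (1nM) for 15 min at room temperature before Ub-Rho is added at 150nM final. Fluorescence rise is then followed for 6 reads every 60 seconds.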
EPAC1 ag – agonists of human EPAC1. EPAC1 agonist qHTS, biochemical assay; response scale: 100% = response to 6.5 mM cAMP. 360,000 tested, 0.073% active. O95398. Potency, µM (top dose mostly 154 µM), for inactives: at the highest dose activation, usual class: activators; note: nearly all actives have a fitted effect of over 60% in size
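Normalized to 6.5 mM cAMP, activity reflects EPAC1-catalysed release of BODIPY-GDP from Rap1B, followed kinetically over 30 min at 480 nm excitation, 540 nm emission. Reaction contained 100 nM EPAC1, 250 nM Rap1B-BODIPY-GDP, 50 uM GDP.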
EPAC2 agonist – activates human EPAC2 exchange factor | EPAC2 activation, biochemical qHTS; response scale: 100% = 6.5 mM cAMP response | Potency, µM (highest dose often 154 µM), inactives show at the highest dose activation, usual class: activators | 360,000 tested, 0.079% active; note: nearly all actives have a fitted effect of over 50% in size
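Each well held 100 nM EPAC2, 250 nM RAP1B-BODIPY-GDP and 50 uM GDP. Fluorescence, read at 5-min intervals to 30 min, was referenced to a 6.5 mM cAMP positive control.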
Starred values were filed as active, the others as inactive. Rows were chosen to be rich in hits. Some 0.45% of all compounds tested hit in one or more screens of this group. Calls come from the whole dose curve; as a rule, active = well fitted curve in the direction sought with a large enough effect; inconclusive = small, poorly fitted or top-dose-only effect, or another doubt; inactive = no such curve, though single readings can be large; an effect the other way counts as inactive or inconclusive. Potency is the fitted concentration of half-maximal effect.

Screening Cc1ccc(C2CC(c3cccs3)=NN2C(=O)CSc2nc(=O)n3cc(C)ccc3n2)cc1 (configuration not stated) returned EPAC1 antag -10%, EPAC2 antagonist 7%, USP1 inh -23%, EPAC1 ag 112µM* and EPAC2 agonist 8%.
Screening CC1=NCCN1S(=O)(=O)c1c(C(C)C)cc(C(C)C)cc1C(C)C returned EPAC1 antag -18%, EPAC2 antagonist 79µM*, USP1 inh -9%, EPAC1 ag -4% and EPAC2 agonist -4%.
For C[C@]1(C2CCCC2)Cc2cc(OCC(=O)O)c(Cl)c(Cl)c2C1=O the results were EPAC1 antag -6%, EPAC2 antagonist -22%, USP1 inh -19%, EPAC1 ag -21% and EPAC2 agonist 2%.
`Cn1cc([C@]2(O)C(=O)Nc3ccc(OC(F)(F)F)cc32)c2ccccc21` gave EPAC1 antag -15%, EPAC2 antagonist 22µM*, EPAC1 ag -18% and EPAC2 agonist -6%.
`Cc1ccc2sc(NNC(=O)c3cc(=O)c4ccccc4o3)nc2c1C` gave EPAC1 antag -16%, EPAC2 antagonist 12%, USP1 inh 32µM*, EPAC1 ag -13% and EPAC2 agonist -8%.
CC(=O)c1ccc(NS(=O)(=O)c2cc(-c3cc(C)no3)ccc2C)cc1 was read as USP1 inh -6%.
`CCOC(=O)c1cc(-c2ccccc2)n(CC(=O)Nc2ccccc2OCC)c1C` gave USP1 inh -9%.
For N#C/C(=C\c1ccc(Sc2ccc(Cl)cc2)o1)c1nc2ccccc2[nH]1 the results were EPAC1 antag 7%, EPAC2 antagonist 36%, USP1 inh inconclusive, EPAC1 ag 8% and EPAC2 agonist 100µM*.
For Cc1ccc(F)c(S(=O)(=O)NC(=O)C2(C)CCN2C(=O)C2(c3ccc(Cl)cc3)CC2)c1 (configuration not stated) the results were EPAC1 antag -20%, EPAC2 antagonist inconclusive, EPAC1 ag -11% and EPAC2 agonist -11%.
Screening CC(/C=C1\SC(=S)N(NS(=O)(=O)c2ccc(C)cc2)C1=O)=C\c1ccccc1 returned EPAC1 antag 40µM*, EPAC2 antagonist 35µM*, USP1 inh inconclusive, EPAC1 ag 3% and EPAC2 agonist -1%.
CCSc1nnc(-c2sc3nnc(-c4ccccc4)c(-c4ccccc4)c3c2N)o1 was read as EPAC1 antag -11%, EPAC2 antagonist 168%, USP1 inh 18µM*, EPAC1 ag 2% and EPAC2 agonist 100µM*.
Screening COc1cccc(CNC(=O)c2ccc(CN3CC(=O)N4CCCCC4C3=O)cc2)c1 (configuration not stated) returned USP1 inh -7%.
For CCOc1ccc(NC(=O)CSC2=Nc3ccccc3C3=NC(CC(=O)NCc4ccccc4OC)C(=O)N23)cc1 (configuration not stated) the results were USP1 inh -18%.
CCOC(=O)c1sc2ccccc2c1S(=O)(=O)N1CCN(c2cccc(OC)c2)CC1 was read as USP1 inh -7%.
For COc1ccc(NC(=S)Nc2ccc3nc(C)c(C)nc3c2)cc1 the results were EPAC1 antag -2%, EPAC2 antagonist 13%, USP1 inh -20%, EPAC1 ag 7% and EPAC2 agonist 5%.
COc1cccc(CN2CC(O)=C(c3nc(-c4ccc(Cl)cc4)cs3)C2=N)c1 was read as EPAC1 antag 2%, EPAC2 antagonist 10%, USP1 inh -12%, EPAC1 ag -14% and EPAC2 agonist 6.3µM*.
For CCC(=O)N(CC)C1=C(O)c2ccccc2C(=O)C1=O the results were EPAC1 antag -23%, EPAC2 antagonist -4%, USP1 inh 25µM*, EPAC1 ag -1% and EPAC2 agonist -5%.
`COc1ccc(NC(=O)c2cc(-c3ccc(F)cc3)no2)cc1OC` gave USP1 inh -13%.
For CCC(C(=O)Nc1cc(OC)cc(OC)c1)n1nc(-c2ccc(C)c(C)c2)ccc1=O (configuration not stated) the results were USP1 inh -18%.
`CN(C)c1ccc(/C=C/C(=O)c2ccc(O)cc2)cc1` gave EPAC1 antag 48%, EPAC2 antagonist 32%, USP1 inh 25µM*, EPAC1 ag inconclusive and EPAC2 agonist 21%.
For CCOC(=O)c1ccccc1NC(=O)NCc1c(-n2cccc2)sc2c1CCCC2 the results were USP1 inh 3%.
Cc1cccc(OCC(=O)Nc2ccccc2N2CCCCC2)c1C was read as EPAC1 antag -1%, EPAC2 antagonist -1%, USP1 inh -24%, EPAC1 ag -4% and EPAC2 agonist 11%.
For CCOc1ccccc1CNc1ccc(O)cc1 the results were EPAC1 antag 4.5µM*, EPAC2 antagonist -16%, USP1 inh 16µM*, EPAC1 ag 2% and EPAC2 agonist 3%.
Screening CCC1(c2ccccc2)NC(=O)N(CC(=O)Nc2ccc3c(c2)CCC3)C1=O (configuration not stated) returned EPAC1 antag -12%, EPAC2 antagonist -24%, USP1 inh 1%, EPAC1 ag 2% and EPAC2 agonist 10%.
`CCOc1ccc(NC(=O)/C(C#N)=C\c2ccc(N3CCCC3)c(C)c2)cc1` gave EPAC1 antag 0%, EPAC2 antagonist 32%, USP1 inh 22µM*, EPAC1 ag 21% and EPAC2 agonist 13%.
For CCNc1ccc(Br)cc(C(=O)/C=C/c2ccccc2Cl)c1=O the results were EPAC1 antag -24%, EPAC2 antagonist 15%, USP1 inh 28µM*, EPAC1 ag 5% and EPAC2 agonist 2%.
Screening N#Cc1c(C(F)(F)F)cc(-c2ccc(Cl)cc2)[nH]c1=O returned EPAC1 antag 40µM*, EPAC2 antagonist -9%, USP1 inh -17%, EPAC1 ag -15% and EPAC2 agonist -2%.
For Cc1ccsc1C=Nc1ccc(O)cc1 the results were EPAC1 antag 35µM*, EPAC2 antagonist 50µM*, USP1 inh 2.2µM*, EPAC1 ag 12% and EPAC2 agonist 10%.
Oc1ccc(NCc2ccccc2OCc2ccccc2F)cc1 was read as EPAC1 antag 79µM*, EPAC2 antagonist -8%, USP1 inh inconclusive, EPAC1 ag 16% and EPAC2 agonist 26%.

Source: PubChem
